In the library only some 2.4% were active in any assay of this set; here they are far more common.
D2 PAM-1 = positive allosteric modulators of human D2 dopamine receptor; 360,000 tested, 0.23% active; DiscoveRx D2 beta-arrestin cells, luminescence, 90 min; 100% = 57 uM dopamine signal; potentiation, % (concentration not given with the values); P14416; in the data active = potentiation above about 50%; inconclusive = mostly about 30% to 49%
Target sequence (P14416 whole entry, looked up): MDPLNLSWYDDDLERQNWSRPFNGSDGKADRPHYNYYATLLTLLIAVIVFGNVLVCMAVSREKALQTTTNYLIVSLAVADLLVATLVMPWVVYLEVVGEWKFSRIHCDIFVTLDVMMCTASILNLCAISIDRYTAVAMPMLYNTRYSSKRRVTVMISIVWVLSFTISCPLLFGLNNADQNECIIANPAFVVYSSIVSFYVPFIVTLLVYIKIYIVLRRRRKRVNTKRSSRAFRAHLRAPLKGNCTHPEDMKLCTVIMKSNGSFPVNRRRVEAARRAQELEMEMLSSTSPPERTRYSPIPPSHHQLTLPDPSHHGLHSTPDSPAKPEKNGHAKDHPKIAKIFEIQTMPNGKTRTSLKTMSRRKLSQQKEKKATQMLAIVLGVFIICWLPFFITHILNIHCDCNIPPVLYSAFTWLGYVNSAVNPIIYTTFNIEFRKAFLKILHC
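D2 cells co-treated with compound plus 50 nM dopamine (EC20) for 90 min at 37 deg C to detect potentiation. Beta-arrestin recruitment was read as enzyme-fragment luminescence after 1 h at ambient temperature. Full response was set by 57 uM dopamine.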
D2 antag = antagonists of human D2 dopamine receptor; P14416; HEK293 TREx D2 cells, calcium flux, dopamine EC80; inhibition, % at 10 µM; 340,000 tested, 2% active; AID 485344; in the data active = inhibition above about 30%; inactive = below that, where a call was filed
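Cells plated overnight at 30 C with tetracycline; no-wash calcium dye, 30–90 min RT; 10 s baseline; compound pinned; 180 s read; EC80 dopamine added; another 180 s read.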
D2 ag-1 = human D2 receptor agonism in beta-arrestin assay; P14416; DiscoveRx PathHunter D2 beta-arrestin, luminescence, 90 min; 100% = 57 uM dopamine signal; activation, % (test concentration not listed); 360,000 tested, 0.084% active; AID 624465; in the data active = activation above about 40%; inconclusive = between about 15% and that limit
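Agonist mode: compounds alone added to overnight-plated D2 PathHunter cells for 90 min at 37 C, with 57 uM final dopamine (EC100) defining full response. Beta-arrestin recruitment detected by chemiluminescent reagent, read after 1 h at ambient temperature.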
D2 ag-2 = D2 dopamine receptor (human) agonism; HEK293 T-REx D2 cells, calcium flux agonist mode; activation, % at 2 µM; 340,000 tested, 0.53% active; AID 485358;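 active = activation over 3 SD above normal in the single-dose calcium agonist read, cut at about 30% in these data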
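Agonism is scored from calcium flux in a force-coupled, inducible HEK293 cell line expressing D2, read kinetically for 180 s after compound addition against dopamine controls.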
D2 PAM-2 = D2 dopamine receptor (human) potentiation. P14416. HEK293 T-REx D2, calcium flux, EC20 dopamine potentiation. potentiation, % at 10 µM. 340,000 tested, 0.34% active;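 active = potentiation over 3 SD above the plate norm, cut at about 30% in these data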
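Potentiation of an EC20 dopamine calcium response is measured in a force-coupled, tetracycline-inducible Hek293 Trex D2 line. Compound-only kinetic reads over 180 s flag agonists before dopamine addition.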
D3 arrestin ag = confirmation of human D3 dopamine receptor agonists, beta-arrestin | shares compounds with D2 ag-2 | DiscoveRx D3 beta-arrestin cells, luminescence, 90 min | Potency, µM (highest dose often 76.9 µM), hits mostly activators | 2,300 tested, 4% active | AID 720506; note: nearly all actives have a fitted effect of over 70% in size
D2 ag-3 = counter-screen for D3 agonists: human D2 dopamine receptor agonism; Potency, µM (series often up to 76.9 µM), actives largely listed as activators; DiscoveRx PathHunter D2 beta-arrestin, luminescence, 90 min; response scale: percent relative to full dopamine signal; shares compounds with D2 ag-2; 2,300 tested, 5.9% active; note: nearly all actives have a fitted effect of over 70% in size
A number is an active result; – = inactive; ? = inconclusive; · = no result shown; ! = not active in a repeat. Unless noted, calls come from the whole dose curve; as a rule, active = well fitted activation curve with a large enough effect; inconclusive = small, poorly fitted or top-dose-only effect; inactive = flat fitted curve, though single readings scatter.

SMILES | D2 PAM-1 | D2 antag | D2 ag-1 | D2 ag-2 | D2 PAM-2 | D3 arrestin ag | D2 ag-3
COC(=O)C1CCN(Cc2cn(Cc3ccccc3)nc2-c2cc3ccccc3o2)CC1 | – | – | – | 36.6 | – | – | –
CC(C)(C)OC(=O)N1CCC(c2c(C(=O)Nc3ccc4c(c3)OCCO4)cnn2-c2ccccc2)CC1 | · | · | · | – | – | · | ·
NC[C@@H]1O[C@H](C23CC4CC(CC(C4)C2)C3)Cc2c1ccc(O)c2O | ? | 65.8 | 49.7 | 85.1 | – | 31.6µM | 35.5µM
COc1cc2[nH]c(=O)n(CCCC(=O)N3CC=C(c4ccccc4)CC3)c(=O)c2cc1OC | – | – | – | – | – | · | ·
COCc1ccc(-c2ccc3c(c2)c(C#Cc2ccsc2)c(-c2cc(OC)cc(OC)c2)n3C)cc1 | – | – | – | – | – | – | –
O=C(NCCN1CCN(c2ccccc2)CC1)C1CCN(S(=O)(=O)N2CCOCC2)CC1 | – | 60.6 | ? | 84.0 | – | ? | ?
O=[N+]([O-])c1cccc(-c2ccc(CN3CCN(c4ccccc4)CC3)o2)c1 | – | 47 | – | 52 | – | – | –
O=C(c1sccc1Cl)N1CCN(Cc2ccc3c(c2)OCO3)CC1 | – | 66.6 | – | 49.7 | – | – | –
Cc1ccc(CN2CCN(c3ccccc3)CC2)o1 | – | 70 | ? | 49 | – | – | ?
Cc1cccc(N2CCN(Cc3cn(C)nc3-c3ccccc3F)CC2)n1 | – | 30 | ? | 51 | – | – | –
CC1(C)CC(NCCN2CCN(C3=CC(=C(C#N)C#N)CC(C)(C)C3)CC2)=CC(=C(C#N)C#N)C1 | – | – | – | – | – | · | ·
CCN(C(=O)c1cn(CC(C)C)c(=O)c2cc(OC)c(OC)cc12)c1cc(OC)ccc1OC | · | · | · | – | – | · | ·
Cc1oc2ccc(O)c(CN3CCN(Cc4ccccc4)CC3)c2c1C(=O)Nc1cccc(Cl)c1C | · | · | · | – | – | · | ·
CCOC(=O)c1[nH]c2c(c1Cc1ccccc1)C(=O)CC(c1ccc(C(C)(C)C)cc1)C2 (configuration not stated) | · | · | · | – | – | · | ·
COc1cc(NC(=O)COC(=O)CCc2cc(OC)c(OC)c(OC)c2)cc(OC)c1 | – | – | – | – | – | · | ·
Cc1n[nH]c(C)c1S(=O)(=O)N1CCC(C(=O)N2CCn3c2nc2ccccc23)CC1 | – | 39 | – | 48 | – | – | –
O=C1N/C(=N/c2ccccn2)SC1Cc1ccccc1 (configuration not stated) | – | – | – | – | – | · | ·
O=C(c1ccco1)N1CCN(CC(O)COc2ccc3oc4ccccc4c3c2)CC1 (configuration not stated) | – | 39.9 | ? | 49.6 | – | 35.5µM | 50.1µM
c1ccc(-c2ccc(CN3CCN(c4ncccn4)CC3)cc2)cc1 | – | 117.9 | ? | 78.8 | – | ? | ?
CC(=O)c1ccc(NC(=O)Cn2cnc(S(=O)(=O)N3CCc4ccccc43)c2)cc1 | – | – | – | 54.2 | – | – | –
CC(=O)c1ccc(S(=O)(=O)N2CCCC(N(C)CCc3ccccn3)C2)cc1 (configuration not stated) | – | – | – | 55 | – | – | –
CCCNC(=O)C(Cc1cccc(C#N)c1)NC(=O)c1ccc(C#N)cc1 (configuration not stated) | – | – | – | – | – | – | –
CCOc1ccccc1C(=O)N1CCCCC1CCN1CCOCC1 (configuration not stated) | · | · | · | – | – | · | ·
CCCN1CCc2c(sc(NC(=O)c3ccc(S(=O)(=O)N4CCN(C(=O)OCC)CC4)cc3)c2C(N)=O)C1 | – | – | – | 47 | – | – | –
CCN(CC)CCSc1nnc2c3ccccc3n(Cc3ccccc3)c2n1 | – | 60 | – | – | – | – | –
Cc1ccc(NC(=O)NCCN2CCCCC2)cc1Cl | – | – | – | – | – | · | ·
CC(C)(C)C1CCC(OCC(O)CN2CCN(c3ccccc3)CC2)CC1 (configuration not stated) | – | 74 | ? | 68 | – | 0.35µM | ?
